Source: PubChem BioAssay (EPA / NIEHS)
Records with an inconclusive call do not appear. The source made the active and inactive calls. How the source made its calls, unless noted: active means hit-call score of the fitted dose curve at least 0.9, where 1 is the maximum; inactive means score below 0.9.

Columns and labels:
[1] = read-out: Monocyte Chemoattractant Protein-1 (MCP1), CCL2 (gene 6347); assay: BSK_LPS_MCP1: BioMAP Diversity Plus: LPS Assay for Monocyte Chemoattractant Protein-1 (MCP1) Biomarker Activity (AID 2283081); conditions: primary human HUVEC with PBMC; actives raise or lower the signal;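 on AC50: secreted MCP-1 protein quantified by ELISA in culture supernatant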
In short: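 Human umbilical vein endothelial cells co-cultured with PBMC, LPS-stimulated; secreted MCP-1 measured by ELISA 24 h after compound addition. Bidirectional curve fitting against DMSO baseline; SRB total-protein staining in parallel cultures for cytotoxicity.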

[2] = read-out: Macrophage colony-stimulating factor (MCSF), CSF1 (gene 1435); assay: BSK_LPS_MCSF: BioMAP Diversity Plus: LPS Assay for Macrophage colony-stimulating factor (MCSF) Biomarker Activity (AID 2283083); conditions: primary human HUVEC with PBMC; actives raise or lower the signal
In short: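 HUVEC–PBMC co-culture, M-CSF measured by ELISA 24 h after chemical dosing. Fitted in both directions relative to DMSO as negative control; overt cytotoxicity assessed by SRB total-protein staining in parallel cultures.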

[3] = read-out: Tumor necrosis factor (Homo sapiens) (UniProt P01375); assay: BSK_LPS_TNFa: BioMAP Diversity Plus: LPS Assay for Tumour Necrosis Factor alpha (TNFa) Biomarker Activity (AID 2283085); conditions: primary human HUVEC with PBMC; actives raise or lower the signal;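 on AC50: TNFa protein level quantified by ELISA in the co-culture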
In short: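 ELISA-based TNFa endpoint in a human endothelial–PBMC co-culture sampled 24 h post-exposure. Curves were fitted in both directions using DMSO as baseline of activity.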

[4] = read-out: Vascular cell adhesion molecule 1 (VCAM1), VCAM1 (gene 7412); assay: BSK_LPS_VCAM1: BioMAP Diversity Plus: LPS Assay for Vascular cell adhesion molecule 1 (VCAM1) Biomarker Activity (AID 2283086); conditions: primary human HUVEC with PBMC; actives raise or lower the signal
In short: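 Measured by ELISA: VCAM-1 in LPS-activated HUVEC/PBMC co-cultures 24 h after treatment. Values reflect bidirectional fitting with DMSO as baseline.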

CD38, CD38 (gene 952) = assay: BSK_SAg_CD38: BioMAP Diversity Plus: SAg Assay for CD38 Biomarker Activity (AID 2283087); conditions: primary human HUVEC with PBMC; actives raise or lower the signal
In short: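 Measures CD38 on a human endothelial/PBMC co-culture driven by SEB and TSST-1, 24 h after compound exposure, using ELISA with fluorescence detection; DMSO defines baseline for bidirectional curve fitting.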

CD40, CD40 (gene 958) = assay: BSK_SAg_CD40: BioMAP Diversity Plus: SAg Assay for CD40 Biomarker Activity (AID 2283088); conditions: primary human HUVEC with PBMC; actives raise or lower the signal
In short: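 HUVEC plus PBMC co-culture, superantigen-activated, with CD40 read by ELISA 24 h after dosing. Curves fitted in both directions against DMSO. Overt cytotoxicity checked by parallel SRB total-protein staining.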

CD69, CD69 (gene 969) = assay: BSK_SAg_CD69: BioMAP Diversity Plus: SAg Assay for CD69 Biomarker Activity (AID 2283089); conditions: primary human HUVEC with PBMC; actives raise or lower the signal;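 on AC50: cell surface CD69 protein quantified by ELISA with fluorescence detection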
In short: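 ELISA, fluorescence read-out: CD69 on human umbilical vein endothelial cell + PBMC co-culture, 24 h post-dosing. Gain or loss of signal fitted bidirectionally against DMSO baseline.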

[5] = read-out: Monocyte Chemoattractant Protein-1 (MCP1), CCL2 (gene 6347); assay: BSK_SAg_MCP1: BioMAP Diversity Plus: SAg Assay for Monocyte Chemoattractant Protein-1 (MCP1) Biomarker Activity (AID 2283090); conditions: primary human HUVEC with PBMC; actives raise or lower the signal
In short: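 Values derive from bidirectional fitting of ELISA-measured MCP1 against DMSO controls. Readings were taken 24 h after dosing human vascular endothelial cells co-cultured with peripheral blood mononuclear cells under superantigen stimulation.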

[6] = read-out: E-selectin (Homo sapiens) (UniProt P16581); assay: BSK_SAg_Eselectin: BioMAP Diversity Plus: SAg Assay for Eselectin Biomarker Activity (AID 2283091); conditions: primary human HUVEC with PBMC; actives raise or lower the signal
In short: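 Human umbilical vein endothelial cells co-cultured with peripheral blood mononuclear cells, SAg system. E-selectin is measured by ELISA 24 h after dosing and fitted bidirectionally against DMSO. Cytotoxicity is checked by SRB staining of parallel cultures.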

[7] = read-out: Monokine induced gamma interferon (MIG), CXCL9 (gene 4283); assay: BSK_SAg_MIG: BioMAP Diversity Plus: SAg Assay for Monokine induced gamma interferon (MIG) Biomarker Activity (AID 2283092); conditions: primary human HUVEC with PBMC; actives raise or lower the signal
In short: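 ELISA readout of MIG/CXCL9; primary human umbilical vein endothelial cells co-cultured with peripheral blood mononuclear cells; 24 h post-dose; gain/loss fit vs DMSO baseline.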

[8] = BSK_SAg_PBMCCytotoxicity: PBMC Cytotoxicity Assessment in the BioMAP Diversity Plus: SAg Assay (AID 2283093); conditions: primary human HUVEC with PBMC;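 further: fitted both ways against DMSO so a hit may be loss or gain of signal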;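 on AC50: PBMC superantigen activated with SEB plus TSST-1 one hour after compound addition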
In short: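 PBMC viability by Alamar Blue reduction, fluorescence read at 546/580 nm after 6 h dye exposure. Cells were dosed 1 h before SEB plus TSST-1 activation (20 ng/mL final each), then held 90 h; endothelial/PBMC human co-culture.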

[9] = read-out: Interleukin-8 (IL8), CXCL8 (gene 3576); assay: BSK_SAg_IL8: BioMAP Diversity Plus: SAg Assay for Interleukin-8 (IL8) Biomarker Activity (AID 2283094); conditions: primary human HUVEC with PBMC; actives raise or lower the signal
In short: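 Primary human endothelial cells with PBMC, exposed 24 h; IL-8 determined by ELISA, analysed bidirectionally relative to DMSO.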

[10] = BSK_SAg_Proliferation: Cell Proliferation Assessment in the BioMAP Diversity Plus: SAg Assay (AID 2283095); conditions: primary human HUVEC with PBMC;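 further: relative cell number as total protein by SRB absorbance in sub-confluent culture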
In short: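 A human primary co-culture of umbilical vein endothelium and blood mononuclear cells receives compound; relative cell number is quantified at 96 h by SRB staining and 560 nm absorbance, with DMSO-referenced bidirectional curve fitting.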

[11] = BSK_SAg_SRB: Viability Assessment in the BioMAP Diversity Plus: SAg Assay (AID 2283096); conditions: primary human HUVEC with PBMC;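 further: cells read one day after compound addition; hits may be either gain or loss of signal compared with DMSO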
In short: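 Compounds were added to a human vascular co-culture of umbilical vein endothelium and PBMC. After 24 h, parallel cultures were fixed with 10% TCA, stained with 0.1% sulforhodamine B and read at 560 nm. Gain or loss of signal was fitted relative to DMSO.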

[12] = biological target: human CYP19A1, CYP19A1 (gene 1588) (UniProt P11511); assay: NVS_ADME_hCYP19A1: NovaScreen (NVS) CYP450-related Enzyme Activity (ADME) Assay for human CYP19A1 (AID 2283098; active means hit-call score of the fitted dose curve at least 0.9, where 1 is the maximum)
In short: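 Fluorescence intensity read-out; activity taken as signal loss relative to acetonitrile vehicle. Extracted enzyme, specific substrate, no cells, 0.5 h exposure. Duplicate single-point screen at 10 uM, then concentration–response follow-up for actives.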

[13] = read-out: Tissue Factor, F3 (gene 2152); assay: BSK_LPS_TissueFactor: BioMAP Diversity Plus: LPS Assay for Tissue Factor Biomarker Activity (AID 2283084); conditions: primary human HUVEC with PBMC; actives raise or lower the signal
In short: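 Human umbilical vein endothelial cells co-cultured with PBMC were dosed with compound. Cell-surface CD142 was measured by ELISA 24 h later. Activity was fitted bidirectionally against DMSO, with SRB total-protein staining in parallel cultures for cytotoxicity.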

[14] = biological target: human CYP2A6, CYP2A6 (gene 1548) (UniProt P11509); assay: NVS_ADME_hCYP2A6: NovaScreen (NVS) CYP450-related Enzyme Activity (ADME) Assay for human CYP2A6 (AID 2283099; active means hit-call score of the fitted dose curve at least 0.9, where 1 is the maximum)
In short: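 Recombinant human CYP2A6 expressed in insect cells, cell-free; fluorogenic substrate turnover read by fluorescence intensity 0.5 h after dosing. Primary screen 10 uM in duplicate, then concentration-response up to 20 uM; acetonitrile as negative control.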

[15] = biological target: human CYP2B6, CYP2B6 (gene 1555) (UniProt P20813); assay: NVS_ADME_hCYP2B6: NovaScreen (NVS) CYP450-related Enzyme Activity (ADME) Assay for human CYP2B6 (AID 2283101; active means hit-call score of the fitted dose curve at least 0.9, where 1 is the maximum)
In short: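 Fluorescence-based enzyme activity of recombinant human CYP2B6, measured 1 h post-dose against acetonitrile vehicle baseline. Screened at a single concentration of 10 uM in duplicate before concentration-response follow-up.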

[16] = biological target: human CYP1A2, CYP1A2 (gene 1544) (UniProt P05177); assay: NVS_ADME_hCYP1A2: NovaScreen (NVS) CYP450-related Enzyme Activity (ADME) Assay for human CYP1A2 (AID 2283102; active means hit-call score of the fitted dose curve at least 0.9, where 1 is the maximum;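 further: potency for inhibition since loss of fluorescence marks reduced CYP1A2 activity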)
In short: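 Recombinant human CYP1A2 from insect cells, cell-free, fluorogenic substrate; read 0.5 h after dosing with loss of fluorescence signal indicating inhibition. Primary screen in duplicate at 10 uM, acetonitrile as negative control.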

Measured: AC50

Sequence of E-selectin (Homo sapiens) (P16581 whole entry, looked up): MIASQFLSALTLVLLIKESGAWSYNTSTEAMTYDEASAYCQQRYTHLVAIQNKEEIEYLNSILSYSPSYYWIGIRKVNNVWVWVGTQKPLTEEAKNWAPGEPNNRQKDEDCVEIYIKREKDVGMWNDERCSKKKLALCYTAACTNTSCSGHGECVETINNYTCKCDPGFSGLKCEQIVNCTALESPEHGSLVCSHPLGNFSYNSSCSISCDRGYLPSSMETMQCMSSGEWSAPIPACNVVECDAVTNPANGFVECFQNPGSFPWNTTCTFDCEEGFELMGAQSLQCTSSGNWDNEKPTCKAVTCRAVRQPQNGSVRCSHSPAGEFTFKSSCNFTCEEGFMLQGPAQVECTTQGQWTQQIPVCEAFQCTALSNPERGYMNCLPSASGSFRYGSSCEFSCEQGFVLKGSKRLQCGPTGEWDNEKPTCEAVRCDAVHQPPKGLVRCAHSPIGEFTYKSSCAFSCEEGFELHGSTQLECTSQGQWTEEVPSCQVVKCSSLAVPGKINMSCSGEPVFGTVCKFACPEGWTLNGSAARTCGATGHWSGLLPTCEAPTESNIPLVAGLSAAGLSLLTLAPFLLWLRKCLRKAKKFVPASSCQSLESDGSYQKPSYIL
Sequence of Tumor necrosis factor (Homo sapiens) (P01375 whole entry, looked up): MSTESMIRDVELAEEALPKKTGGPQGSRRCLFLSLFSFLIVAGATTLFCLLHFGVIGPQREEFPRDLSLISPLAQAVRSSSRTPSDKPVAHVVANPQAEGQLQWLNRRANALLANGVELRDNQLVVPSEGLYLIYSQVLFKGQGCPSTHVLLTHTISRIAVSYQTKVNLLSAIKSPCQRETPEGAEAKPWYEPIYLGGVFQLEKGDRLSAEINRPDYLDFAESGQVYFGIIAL
Sequence of human CYP1A2, CYP1A2 (gene 1544) (P05177 whole entry, looked up): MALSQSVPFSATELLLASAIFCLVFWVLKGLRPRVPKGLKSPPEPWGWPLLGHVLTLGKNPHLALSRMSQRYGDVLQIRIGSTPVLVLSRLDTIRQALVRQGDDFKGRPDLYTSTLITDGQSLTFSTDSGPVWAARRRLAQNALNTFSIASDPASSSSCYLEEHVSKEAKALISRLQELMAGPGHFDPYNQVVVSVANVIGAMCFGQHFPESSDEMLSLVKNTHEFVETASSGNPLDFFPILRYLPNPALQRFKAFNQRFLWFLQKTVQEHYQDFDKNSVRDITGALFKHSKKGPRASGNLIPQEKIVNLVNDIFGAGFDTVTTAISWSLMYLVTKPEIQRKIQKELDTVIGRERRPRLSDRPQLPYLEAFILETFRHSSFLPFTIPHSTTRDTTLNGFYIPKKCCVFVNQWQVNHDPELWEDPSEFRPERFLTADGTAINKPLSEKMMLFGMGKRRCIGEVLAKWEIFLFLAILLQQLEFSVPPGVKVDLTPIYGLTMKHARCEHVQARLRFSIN
Sequence of human CYP19A1, CYP19A1 (gene 1588) (P11511 whole entry, looked up): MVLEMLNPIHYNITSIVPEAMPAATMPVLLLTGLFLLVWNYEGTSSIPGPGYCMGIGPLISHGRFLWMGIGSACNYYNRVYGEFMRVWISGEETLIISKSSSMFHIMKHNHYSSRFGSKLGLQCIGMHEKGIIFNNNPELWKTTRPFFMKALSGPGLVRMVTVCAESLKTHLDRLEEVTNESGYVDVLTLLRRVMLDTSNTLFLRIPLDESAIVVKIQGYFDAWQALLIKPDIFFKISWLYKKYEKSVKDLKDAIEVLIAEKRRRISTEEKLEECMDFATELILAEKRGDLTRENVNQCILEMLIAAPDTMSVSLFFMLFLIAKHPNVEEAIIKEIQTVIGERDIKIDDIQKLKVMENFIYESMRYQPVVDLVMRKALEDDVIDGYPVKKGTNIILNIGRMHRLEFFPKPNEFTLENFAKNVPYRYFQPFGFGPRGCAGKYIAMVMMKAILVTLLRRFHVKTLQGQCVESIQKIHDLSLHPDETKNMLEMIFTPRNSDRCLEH
Sequence of human CYP2B6, CYP2B6 (gene 1555) (P20813 whole entry, looked up): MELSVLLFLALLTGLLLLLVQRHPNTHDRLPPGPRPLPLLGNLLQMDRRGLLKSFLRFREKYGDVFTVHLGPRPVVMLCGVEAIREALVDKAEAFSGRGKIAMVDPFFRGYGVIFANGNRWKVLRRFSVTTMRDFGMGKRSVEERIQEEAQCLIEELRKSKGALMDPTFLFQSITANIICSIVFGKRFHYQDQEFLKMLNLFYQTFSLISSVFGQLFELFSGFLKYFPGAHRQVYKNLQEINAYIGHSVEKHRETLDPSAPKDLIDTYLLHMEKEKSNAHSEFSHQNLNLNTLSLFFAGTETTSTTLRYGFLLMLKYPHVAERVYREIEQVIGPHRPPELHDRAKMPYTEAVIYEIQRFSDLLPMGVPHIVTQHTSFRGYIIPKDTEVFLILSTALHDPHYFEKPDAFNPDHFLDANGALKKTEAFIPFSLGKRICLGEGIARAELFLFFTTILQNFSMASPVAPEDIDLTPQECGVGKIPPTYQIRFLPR
Sequence of human CYP2A6, CYP2A6 (gene 1548) (P11509 whole entry, looked up): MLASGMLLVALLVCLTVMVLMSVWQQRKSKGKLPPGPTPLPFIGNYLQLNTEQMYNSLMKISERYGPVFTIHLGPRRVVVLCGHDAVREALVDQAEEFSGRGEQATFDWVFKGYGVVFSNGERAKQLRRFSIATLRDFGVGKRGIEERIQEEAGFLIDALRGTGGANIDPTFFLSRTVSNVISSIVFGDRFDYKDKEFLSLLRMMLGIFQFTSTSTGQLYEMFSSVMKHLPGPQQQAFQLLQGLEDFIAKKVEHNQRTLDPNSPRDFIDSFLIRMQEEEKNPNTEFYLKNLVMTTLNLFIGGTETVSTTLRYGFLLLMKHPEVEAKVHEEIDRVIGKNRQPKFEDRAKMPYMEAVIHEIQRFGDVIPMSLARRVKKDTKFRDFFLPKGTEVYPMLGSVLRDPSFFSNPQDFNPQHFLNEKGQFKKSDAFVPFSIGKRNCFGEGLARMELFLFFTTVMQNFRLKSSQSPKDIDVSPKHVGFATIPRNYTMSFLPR

OCCO
not listed: [13] | [14] | [15] | [16]
inactive: all other assays above

Oc1ccccc1
not listed: [12] | [15] | [16]
inactive: all other assays above

c1ccc2n[nH]nc2c1
not listed: [10] | [12] | [14] | [15] | [16]
inactive: all other assays above

COCC(C)OCC(C)OCC(C)O (centres undefined)
not listed: [12] | [14] | [15] | [16]
inactive: all other assays above

CN(C)c1ccc(C(=C2C=CC(=[N+](C)C)C=C2)c2ccc(N(C)C)cc2)cc1
active: [1] 0.269 µM | [2] 0.476 µM | [3] 1.46 µM | [4] 2.51 µM | CD38, CD38 (gene 952) 1.01 µM | CD40, CD40 (gene 958) 0.534 µM | CD69, CD69 (gene 969) 0.582 µM | [5] 0.325 µM | [6] 0.223 µM | [7] 1.61 µM | [8] 5.83 µM | [9] 0.148 µM | [11] 7.53 µM | [15] 6.7 µM | [16] 6.67 µM

CCCCCCCCN(C)CCCCCCCC
not listed: [12] | [13] | [14] | [15] | [16]
inactive: all other assays above

CCCCCc1ccc(N)cc1
active: [4] 20 µM
not listed: [12] | [14] | [15] | [16]
inactive: all other assays above

CCN(Cc1cccc(S(=O)(=O)O)c1)c1ccc(C(=C2C=CC(=[N+](CC)Cc3cccc(S(=O)(=O)O)c3)C=C2)c2ccccc2S(=O)(=O)[O-])cc1
active: [8] 10 µM | [10] 9.61 µM
not listed: [12] | [13] | [14] | [15] | [16]
inactive: all other assays above

CCCCCCCCCCCC[N+](C)(C)C
active: [1] 25.5 µM | [2] 26 µM | [3] 31.7 µM | [4] 25.7 µM | CD38, CD38 (gene 952) 17.4 µM | CD69, CD69 (gene 969) 18.1 µM | [5] 18.4 µM | [6] 32.2 µM | [7] 29.4 µM | [8] 20 µM | [11] 25.8 µM
